What was measured:
Assay in all cases: PBM binding z-score (relative to random genomic background probes); higher = stronger binding; sequences stand for … in GC…GCGATTGACAGCGTAGAATGAAGG
[1] = test system: PPARg:RXRa DBDmut IVT, anti-RXR (DBD mutation: RXRa K156A/R161A, NR concentration 270 nM, RXRa partner concentration 90 nM)
How it was run: (§1)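 Probes were double-stranded and carried 34-nt variable regions with direct-repeat seeds, single-nucleotide variants, half-site ablations and random human genomic background sequences, printed on custom Agilent 4×180K protein-binding microarrays. Arrays were incubated 1 h with ligand-free nuclear receptor dimers in PBS pH 7.4, 2% milk, 0.02% Triton X-100, 1 mM DTT, 0.2 mg/mL BSA and 0.4 mg/ml salmon testes DNA. Antibodies against each partner (one per run) detected binding, and scanned fluorescence was regression-normalized. Binding z-scores use the random background probes as reference.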

[2] = test system: PPARg:RXRa IVT, anti-PPARg (NR concentration 270 nM, RXRa partner concentration 90 nM)
How it was run: as §1

[3] = test system: PPARg DBDmut:RXRa IVT, anti-PPARg (DBD mutation: PPARg1 K132A/R137A, NR concentration 270 nM, RXRa partner concentration 90 nM)
How it was run: as §1

[4] = test system: PPARg DBDmut IVT, anti-PPARg (DBD mutation: PPARg1 K132A/R137A, NR concentration 270 nM)
How it was run: as §1

[5] = test system: PPARg homodimer (NR concentration 180 nM)
How it was run: as §1

[6] = test system: PXR:RXRa (NR concentration 270 nM, RXRa partner concentration 90 nM)
How it was run: as §1

[7] = test system: PXR homodimer (NR concentration 270 nM)
How it was run: as §1

[8] = test system: RARa:RXR (NR concentration 270 nM, RXRa partner concentration 90 nM)
How it was run: as §1

[9] = test system: RARa homodimer (NR concentration 270 nM)
How it was run: as §1

[10] = test system: RARb:RXRa (NR concentration 270 nM, RXRa partner concentration 90 nM)
How it was run: as §1

Sequence | PBM binding z-score [1] | PBM binding z-score [2] | PBM binding z-score [3] | PBM binding z-score [4] | PBM binding z-score [5] | PBM binding z-score [6] | PBM binding z-score [7] | PBM binding z-score [8] | PBM binding z-score [9] | PBM binding z-score [10]
TCGAGTAGGTTCGTCGGGGCATTCAGCCAACATA | 0.771 | -0.0233 | -1.34 | -1.13 | -0.174 | 0.391 | -0.361 | 0.296 | -0.807 | 0.556
GCAGATAGGTGAAACGCAGGTAACTCAGGGTGGC | 3.27 | 1.58 | 0.0261 | -0.672 | -0.419 | -0.335 | -0.798 | 0.347 | -0.582 | 0.748
TCATATAGGCAATACAGGTGAAAGTCGGCATCTA | 2.91 | 1.7 | 0.893 | 0.339 | 0.723 | 0.419 | 0.292 | 0.707 | 0.869 | 0.192
AGAATGAGGTTATACGTAGATCAGAGAAGAAAGT | 3.8 | 2.41 | 0.986 | 0.988 | 1.35 | 1.1 | 0.455 | 1.51 | 0.376 | 1.38
TCTAGTTGGTCAAAGGTAACACACTCGAAATGCG | 3.54 | 3.93 | 1.52 | 1.17 | 2.03 | 1.34 | 0.784 | 1.93 | 1.72 | 1.86
TCATATACGTAAAAGGTGAAAGTCGGTGTGGTAA | 2.65 | 1.71 | 2.06 | 2.25 | 1.84 | 1.35 | 0.642 | 1.89 | 1.88 | 1.9
AGAATGAGGTTATACGTAGATCATGGAAGAAAGT | 3.69 | 2.6 | 1.46 | 0.947 | 1.21 | 1.25 | 0.482 | 1.77 | 0.298 | 1.53
AGAATGAGGTTATACGTAGAGCAGGGAAGAAAGT | 3.85 | 2.15 | 1.23 | 1.06 | 1.79 | 1.13 | 0.781 | 1.57 | 0.0508 | 1.51
ATATATAGGTTAGCTGGGGTCATTCAGACTAGGC | 6.82 | 5.96 | 2.35 | 1.71 | 2.62 | 6.52 | 3.94 | 5.27 | 2.07 | 3.21
TGAATGAGGTTATAAGATCCGGGAACGTTGCAAA | 1.11 | 1.48 | 1.46 | 0.366 | 0.364 | 0.692 | -0.0533 | 1.28 | -0.21 | 1.14
GATACAGGGTCAAGGCCAGGGTACGCGTATTGAT | 1.85 | 4.19 | 0.695 | 0.43 | 3.1 | 4.32 | 0.122 | 5.19 | 0.648 | 4.5
ATAGAAAGGTCGTGAGGTGAGTATACAGAAAGGC | 0.952 | 2.43 | 1.91 | 1.19 | 2 | 3.19 | 0.712 | 4.26 | 1.11 | 3.97
TCTTGTAGATCAACAGGAGGTTAAGAAAGATCGA | 1.3 | 0.568 | 0.392 | 0.445 | 0.0227 | 0.753 | -0.259 | 0.995 | -0.178 | 0.617
CAGCCTAGGTCCGGGCCAGTATAGGAGGAACGTT | -1.2 | -1.1 | -2.15 | -1.84 | -1.61 | -1.01 | -0.992 | -1.12 | -1.43 | -0.671
TCTTGTAGATCAACAGTAGGTTAAGAAAGATCGA | 2.46 | 1.72 | 0.934 | 0.698 | 0.243 | 0.284 | -0.303 | 0.504 | 0.265 | 0.132
TTATATAGGTAAATGCTAGGTGAAAGTCCGATCT | 6.27 | 5.32 | 1.86 | 2.12 | 1.28 | 0.481 | 0.535 | 0.686 | 1.58 | 0.351
CGAACTAGGTCATTGACAGCACAGTGAATAGTAA | 7.82 | 8.09 | 2.12 | 2.03 | 1.52 | 1.18 | 0.34 | 1.77 | 0.733 | 3.58
CAAACTAGTTCACGAAAGGTCAAAGTCGAATGAC | 2.5 | 3.57 | 1.49 | 0.645 | 5.52 | 6.88 | 5.53 | 7 | 3.03 | 4.89
TCTTGTAGATCAGCAGGTTAAGATAGCTGGCCAA | 1.75 | 0.446 | 0.0165 | 0.121 | 0.155 | 0.31 | -0.37 | 0.429 | -0.336 | 0.168
ACTAGCAGGGCAAGGGTCACTCAAGATTAGTCCG | 2.1 | 4.69 | -0.137 | -0.877 | 1.91 | 3.4 | -0.121 | 4.49 | 0.318 | 3.46
TCTGTTAGTTGATTAGGGCAACCGAAACAGCGGA | 1.71 | 1.89 | 1.51 | 1.52 | 1.09 | 0.57 | 0.354 | 0.456 | 0.969 | 1.19
GCTCGGAGGACAAGGTCAAAGCTTTGTCCGTAGA | 0.217 | 2.07 | -1.59 | -1.02 | 1.34 | 3.51 | 0.43 | 3.77 | -0.688 | 4.08
CCTACTGGGCCATGGTCATTGATCAGTCAAAGCA | 3.04 | 3.48 | -0.574 | -0.734 | 0.222 | -0.316 | -0.489 | -0.363 | -1.03 | 0.532
ATCGAAGGGTCGTGAGGTGAGTATACAGAAAGGC | -0.293 | 1.48 | 0.829 | 0.999 | 1.33 | 2 | 0.191 | 2.84 | 0.629 | 2.61

Sequence | PBM binding z-score [1] | PBM binding z-score [2] | PBM binding z-score [3] | PBM binding z-score [4] | PBM binding z-score [5] | PBM binding z-score [6] | PBM binding z-score [7] | PBM binding z-score [8] | PBM binding z-score [9] | PBM binding z-score [10]
TAGCCTAGGTCATTGGGACAGTATAGTACGCATC | 3.11 | 3.8 | 1.3 | 0.736 | 2.9 | 1.78 | -0.233 | 2.5 | 0.512 | 3.75
GCTGCTAGGTCAGGTTGGTCAGGTAACGGGTACG | 2.86 | 2.24 | -0.63 | -0.722 | 0.641 | 0.475 | -0.529 | 0.834 | -0.052 | 3.15
CATCCAAGGTCATAGGAGGTCAGTGAAGACAGAT | 3.6 | 4.75 | 3.02 | 2.08 | 5.33 | 6.96 | 4.63 | 6.4 | 3.27 | 5.38
ACTATTAGTTGACTTATGGCAACCGATACGACGC | 0.0133 | 0.165 | 1.06 | 1.08 | 0.983 | 0.367 | 0.358 | 0.397 | 1.2 | 0.351
ATACCAAGGTGATCGTGAGGGCGTTGATACTAAC | 0.642 | 0.871 | 0.129 | 1.25 | 0.383 | 1.29 | 0.775 | 0.85 | 0.505 | 0.796
CCTACTGGGCCTTCAGGTCATTGATATCAACGTT | 2.17 | 2.64 | 0.207 | 0.0216 | 1.5 | 1.47 | 0.552 | 1.5 | -0.361 | 1.7
AGAATGAGGTTAAGATCAGGGAGACAGAATACAT | 3.04 | 2.59 | 1.8 | 0.747 | 0.955 | 1.26 | 0.933 | 1.95 | 0.709 | 1.91
CAAACTAGGTCAAAAGTCAAAGTCGAGCCAACCA | 8.48 | 8.18 | 0.975 | 1.19 | 1.78 | 2.68 | -0.0368 | 4.56 | 0.778 | 3.78
TTTTGTAGATCAAGCAGGTTAAGAAAGCCTGAGT | 0.762 | 1.22 | 1.82 | 1.21 | 0.487 | 0.303 | 0.386 | 0.469 | 0.538 | 0.329
CAAACTAGGTCAAGAAGTCAAAGTCCGCTTCCCG | 7.86 | 8.35 | 2.53 | 3.42 | 2.98 | 1.49 | 0.206 | 2.77 | 0.734 | 4.05
CGTCAAAGTTCAACGAAGGTAACGTAAAGCACGC | 0.66 | 1.92 | 0.175 | 0.224 | 2.37 | 4.52 | 2.37 | 3.37 | 0.936 | 5.18
GCTGCCAGGTCAGGTTGGTCAGCTAACGGGTACG | 0.771 | 1.4 | -0.447 | -1.57 | 0.22 | 0.724 | -0.291 | 1.25 | -0.438 | 3.23
TAAATGAGGTTATAAGATCAGGGAACGTTGCAAA | 2.84 | 2.73 | 1.59 | 1.61 | 0.912 | 1 | 0.251 | 1.62 | 0.307 | 1.33
CCTACTGCGCCATTCAGAGGTCATTGATCATATG | 0.443 | 1.07 | 0.596 | 0.708 | 2.61 | 4.86 | 2.44 | 4.54 | 1.18 | 3.05
TCTATTAGTTGCTTAGGGCAACCGAAACAGCGGA | 2.15 | 0.552 | 0.453 | 1.28 | 0.448 | 0.524 | 0.123 | 0.386 | 0.367 | 0.946
ACTCGGAGGACAAAGGTCAGTGCTACGCCAGTGA | 0.807 | 3.58 | 1.11 | -0.05 | 3.66 | 3.7 | 0.26 | 4.7 | 1.27 | 4.5
ACTAGTTGGTCAGCTGAGGTCACACATAATTCGG | 1.85 | 2.53 | 0.818 | 1.05 | 2.38 | 5.42 | 1.87 | 4.34 | 1.21 | 3.51
TCGAGTAGGTTAGTCGGGGCACTCAGCCAACATA | 2.29 | 2.16 | -0.475 | -0.114 | 0.481 | 0.0586 | -0.241 | 0.247 | -0.581 | 0.524
CCGACTGGGGCAAGGTTCCCATAACGCACAGCCA | 2.36 | 3.12 | -0.684 | -0.962 | 0.192 | -0.613 | -0.376 | -0.115 | -0.502 | 0.825
CCTTACGGGTCACTGACAGGTTATAACATTTGGA | 3.56 | 3.86 | 0.537 | 0.266 | 2.85 | 3.67 | 0.294 | 4.67 | 1.52 | 3.9
CGAACTAGGTCACAGAGGTCAAAGTCCGTGCGTA | 8.62 | 8.94 | 8.99 | 6.82 | 9.8 | 6.92 | 13.2 | 7.77 | 5.26 | 5.23
CCTCCTGGGCCAAGGTCATTGATCAGTCAAAGCA | -0.293 | 1.48 | -1.33 | -1.61 | 1.55 | 3.38 | 0.83 | 3.49 | -0.129 | 3.47
TTACCAAGGTGAAAGGTCGTTTATGCACGCCTTG | 2.69 | 4.38 | 1.05 | 0.279 | 1.68 | 3.9 | 0.719 | 5.53 | 0.296 | 2.75
TCATATAGGTAAACAGGTGAAATTCCGTAAGTTA | 4.59 | 4.41 | 1.27 | 1.49 | 1.3 | 1.03 | 0.625 | 1.67 | 2.19 | 0.689
